Data reported in the supplement of paper PMC10849652.
About 7,900 targets were measured; listed, in parts, are those with a hit and a random draw of the rest. About 0.6% of all pairs of compound and target were hits. Unmarked numbers belong to inactive results.

Assays:
Assay in all cases: log2 fold change, soluble protein after heating vs DMSO (PISA); higher = thermal stabilisation; K562 cells, 10 uM, 30 min; active = over 0.2 and 3.5 SD of the protein, either way, in both replicates (recomputed)
[1] = compound: COC1=CC=C(C=C1)CN2C=CC3=C2C=C(C=C3)C(=O)NO
Method in brief: (§1)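 For each measurement, 10 μM compound was applied for 30 min to K562 cells at 2×10^6 cells/mL. Aliquots were heated for 3 min across 48°C-58°C, pooled, and extracted in PBS with 0.5% NP-40 at 4°C; the supernatant after 21,000xg for 90 min was soluble protein. This was quantified by TMTpro 16plex LC-MS/MS with channel sums equalised, and thermal stability was reported relative to control samples from duplicates, on a log2 fold-change scale.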

filanesib = compound: CON(C)C(=O)N1N=C(c2cc(F)ccc2F)S[C@@]1(CCCN)c1ccccc1 [filanesib]
Method in brief: as §1

zotarolimus = compound: CO[C@H]1C[C@@H]2CC[C@@H](C)[C@@](O)(O2)C(=O)C(=O)N2CCCC[C@H]2C(=O)O[C@H]([C@H](C)C[C@@H]2CC[C@H](n3cnnn3)[C@H](OC)C2)CC(=O)[C@H](C)/C=C(\C)[C@@H](O)[C@@H](OC)C(=O)[C@H](C)C[C@H](C)/C=C/C=C/C=C/1C [zotarolimus]
Method in brief: as §1

idasanutlin = compound: COc1cc(C(=O)O)ccc1NC(=O)[C@@H]1N[C@@H](CC(C)(C)C)[C@](C#N)(c2ccc(Cl)cc2F)[C@H]1c1cccc(Cl)c1F [idasanutlin]
Method in brief: as §1

alisertib = compound: COc1cc(Nc2ncc3c(n2)-c2ccc(Cl)cc2C(c2c(F)cccc2OC)=NC3)ccc1C(=O)O [alisertib]
Method in brief: as §1

[2] = compound: COc1cc2nc(-c3cc(F)ccc3O)nc(N[C@@H]3CNC[C@H]3C(C)(C)O)c2cc1OC
Method in brief: as §1

gefitinib = compound: COc1cc2ncnc(Nc3ccc(F)c(Cl)c3)c2cc1OCCCN1CCOCC1 [gefitinib]
Method in brief: as §1

[3] = compound: COc1cccc2cc(-c3nc([C@H]4CC[C@H](C(=O)O)CC4)n4ncnc(N)c34)[nH]c12
Method in brief: as §1

lapatinib = compound: CS(=O)(=O)CCNCc1ccc(-c2ccc3ncnc(Nc4ccc(OCc5cccc(F)c5)c(Cl)c4)c3c2)o1 [lapatinib]
Method in brief: as §1

pictilisib = compound: CS(=O)(=O)N1CCN(Cc2cc3nc(-c4cccc5[nH]ncc45)nc(N4CCOCC4)c3s2)CC1 [pictilisib]
Method in brief: as §1

[4] = compound: CS(=O)(=O)c1ccc(-c2cnc(N)c(C(=O)Nc3ccccc3)n2)cc1
Method in brief: as §1

crizotinib = compound: C[C@@H](Oc1cc(-c2cnn(C3CCNCC3)c2)cnc1N)c1c(Cl)ccc(F)c1Cl [crizotinib]
Method in brief: as §1

[5] = compound: C[C@@H]1COCCN1C2=NC(=NC(=C2)C3(CC3)S(=O)(=O)C)C4=C5C=CNC5=CC=C4
Method in brief: as §1

[6] = compound: C[C@H](C1=CC=C(C=C1)C(=O)NC2=C3C=CNC3=NC=C2)N
Method in brief: as §1

duvelisib = compound: C[C@H](Nc1ncnc2nc[nH]c12)c1cc2cccc(Cl)c2c(=O)n1-c1ccccc1 [duvelisib]
Method in brief: as §1

gandotinib = compound: Cc1cc(Nc2cc(CN3CCOCC3)c3nc(C)c(Cc4ccc(Cl)cc4F)n3n2)n[nH]1 [gandotinib]
Method in brief: as §1

tozasertib = compound: Cc1cc(Nc2cc(N3CCN(C)CC3)nc(Sc3ccc(NC(=O)C4CC4)cc3)n2)n[nH]1 [tozasertib]
Method in brief: as §1

[7] = compound: Cc1cc(SCc2sc(-c3ccc(C(F)(F)F)cc3)nc2C)ccc1OCC(=O)O
Method in brief: as §1

doramapimod = compound: Cc1ccc(-n2nc(C(C)(C)C)cc2NC(=O)Nc2ccc(OCCN3CCOCC3)c3ccccc23)cc1 [doramapimod]
Method in brief: as §1

ispinesib = compound: Cc1ccc(C(=O)N(CCCN)[C@@H](c2nc3cc(Cl)ccc3c(=O)n2Cc2ccccc2)C(C)C)cc1 [ispinesib]
Method in brief: as §1

Sequence of UniProt P42226 (P42226 whole entry, looked up): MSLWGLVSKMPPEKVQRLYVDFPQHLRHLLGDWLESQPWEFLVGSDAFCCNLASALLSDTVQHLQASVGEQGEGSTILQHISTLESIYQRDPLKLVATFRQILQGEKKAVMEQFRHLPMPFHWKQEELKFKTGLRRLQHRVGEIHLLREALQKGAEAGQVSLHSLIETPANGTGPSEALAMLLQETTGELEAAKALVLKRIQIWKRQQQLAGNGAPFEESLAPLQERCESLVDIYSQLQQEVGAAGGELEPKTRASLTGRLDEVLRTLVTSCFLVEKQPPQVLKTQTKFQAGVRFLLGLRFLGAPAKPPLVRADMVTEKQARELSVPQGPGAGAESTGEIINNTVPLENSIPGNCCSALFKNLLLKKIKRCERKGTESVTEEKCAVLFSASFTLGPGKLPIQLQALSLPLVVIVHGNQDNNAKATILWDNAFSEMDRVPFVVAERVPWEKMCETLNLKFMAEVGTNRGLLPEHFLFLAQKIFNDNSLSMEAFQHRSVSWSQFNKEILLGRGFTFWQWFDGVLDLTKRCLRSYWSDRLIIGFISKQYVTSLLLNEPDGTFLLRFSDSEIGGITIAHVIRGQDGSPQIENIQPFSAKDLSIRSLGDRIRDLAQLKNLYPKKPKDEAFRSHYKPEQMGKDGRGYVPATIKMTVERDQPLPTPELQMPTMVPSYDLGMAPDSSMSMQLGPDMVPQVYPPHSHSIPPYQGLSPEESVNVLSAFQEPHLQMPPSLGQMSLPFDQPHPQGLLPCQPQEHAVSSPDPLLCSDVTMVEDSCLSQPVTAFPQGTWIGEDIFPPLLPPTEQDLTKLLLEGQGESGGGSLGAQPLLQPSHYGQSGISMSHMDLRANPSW
Sequence of UniProt P15907 (P15907 whole entry, looked up): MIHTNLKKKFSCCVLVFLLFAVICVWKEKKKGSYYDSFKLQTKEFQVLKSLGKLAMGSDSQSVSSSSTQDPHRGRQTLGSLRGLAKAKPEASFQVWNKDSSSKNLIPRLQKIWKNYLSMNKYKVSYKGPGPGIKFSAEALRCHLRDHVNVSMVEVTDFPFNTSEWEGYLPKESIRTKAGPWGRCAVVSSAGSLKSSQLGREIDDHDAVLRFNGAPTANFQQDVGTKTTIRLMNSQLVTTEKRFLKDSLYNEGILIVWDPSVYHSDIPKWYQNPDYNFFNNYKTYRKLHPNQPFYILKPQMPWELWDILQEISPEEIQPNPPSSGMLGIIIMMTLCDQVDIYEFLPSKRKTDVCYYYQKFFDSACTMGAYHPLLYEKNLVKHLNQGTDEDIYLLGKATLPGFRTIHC
Sequence of UniProt Q8N0X7 (Q8N0X7 whole entry, looked up): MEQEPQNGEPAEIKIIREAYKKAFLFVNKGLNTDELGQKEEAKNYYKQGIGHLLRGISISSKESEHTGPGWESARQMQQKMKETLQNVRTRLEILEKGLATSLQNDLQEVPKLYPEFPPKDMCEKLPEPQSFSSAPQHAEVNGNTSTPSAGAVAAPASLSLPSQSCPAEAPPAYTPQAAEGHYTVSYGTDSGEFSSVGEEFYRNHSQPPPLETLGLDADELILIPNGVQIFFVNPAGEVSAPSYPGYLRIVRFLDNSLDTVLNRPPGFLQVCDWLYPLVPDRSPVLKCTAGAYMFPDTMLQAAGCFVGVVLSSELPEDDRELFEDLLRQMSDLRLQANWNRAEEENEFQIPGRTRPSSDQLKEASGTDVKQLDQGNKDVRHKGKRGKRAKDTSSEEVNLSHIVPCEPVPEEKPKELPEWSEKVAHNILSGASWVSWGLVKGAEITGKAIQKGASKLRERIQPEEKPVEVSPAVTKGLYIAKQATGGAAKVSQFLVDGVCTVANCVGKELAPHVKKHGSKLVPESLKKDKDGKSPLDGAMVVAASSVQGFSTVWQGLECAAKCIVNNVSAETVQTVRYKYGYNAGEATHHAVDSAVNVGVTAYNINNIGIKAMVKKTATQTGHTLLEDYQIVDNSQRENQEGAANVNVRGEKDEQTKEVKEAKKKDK
Sequence of UniProt Q9UP52 (Q9UP52 whole entry, looked up): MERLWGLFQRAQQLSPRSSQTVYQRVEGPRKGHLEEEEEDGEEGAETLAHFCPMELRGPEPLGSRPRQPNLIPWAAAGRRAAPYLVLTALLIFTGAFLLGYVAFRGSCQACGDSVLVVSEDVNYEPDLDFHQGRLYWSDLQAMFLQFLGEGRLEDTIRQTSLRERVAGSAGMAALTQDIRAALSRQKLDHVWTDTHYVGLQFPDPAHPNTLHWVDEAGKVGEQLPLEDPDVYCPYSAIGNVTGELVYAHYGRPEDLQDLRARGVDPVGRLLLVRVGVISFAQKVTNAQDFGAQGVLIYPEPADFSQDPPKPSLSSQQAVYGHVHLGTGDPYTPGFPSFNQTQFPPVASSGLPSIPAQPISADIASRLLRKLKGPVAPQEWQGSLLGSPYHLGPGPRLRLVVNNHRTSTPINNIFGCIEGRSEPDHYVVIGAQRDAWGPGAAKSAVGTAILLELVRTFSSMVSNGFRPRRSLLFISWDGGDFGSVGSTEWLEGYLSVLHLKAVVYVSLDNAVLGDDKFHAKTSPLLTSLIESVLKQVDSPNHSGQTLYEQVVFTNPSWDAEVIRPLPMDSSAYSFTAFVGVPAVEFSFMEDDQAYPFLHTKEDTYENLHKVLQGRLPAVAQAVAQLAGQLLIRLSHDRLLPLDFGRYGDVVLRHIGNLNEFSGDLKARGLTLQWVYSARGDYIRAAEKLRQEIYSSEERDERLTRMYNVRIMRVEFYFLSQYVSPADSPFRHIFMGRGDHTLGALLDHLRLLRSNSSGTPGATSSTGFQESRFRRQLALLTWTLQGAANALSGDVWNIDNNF
Sequence of UniProt O95926 (O95926 whole entry, looked up): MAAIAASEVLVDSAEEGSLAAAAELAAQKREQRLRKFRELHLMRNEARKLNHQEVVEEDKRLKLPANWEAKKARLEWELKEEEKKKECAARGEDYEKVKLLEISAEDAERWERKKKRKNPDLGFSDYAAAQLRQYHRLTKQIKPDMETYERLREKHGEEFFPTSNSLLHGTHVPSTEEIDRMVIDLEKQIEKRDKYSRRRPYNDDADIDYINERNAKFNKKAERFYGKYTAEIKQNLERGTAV
Sequence of UniProt Q8WXA9 (Q8WXA9 whole entry, looked up): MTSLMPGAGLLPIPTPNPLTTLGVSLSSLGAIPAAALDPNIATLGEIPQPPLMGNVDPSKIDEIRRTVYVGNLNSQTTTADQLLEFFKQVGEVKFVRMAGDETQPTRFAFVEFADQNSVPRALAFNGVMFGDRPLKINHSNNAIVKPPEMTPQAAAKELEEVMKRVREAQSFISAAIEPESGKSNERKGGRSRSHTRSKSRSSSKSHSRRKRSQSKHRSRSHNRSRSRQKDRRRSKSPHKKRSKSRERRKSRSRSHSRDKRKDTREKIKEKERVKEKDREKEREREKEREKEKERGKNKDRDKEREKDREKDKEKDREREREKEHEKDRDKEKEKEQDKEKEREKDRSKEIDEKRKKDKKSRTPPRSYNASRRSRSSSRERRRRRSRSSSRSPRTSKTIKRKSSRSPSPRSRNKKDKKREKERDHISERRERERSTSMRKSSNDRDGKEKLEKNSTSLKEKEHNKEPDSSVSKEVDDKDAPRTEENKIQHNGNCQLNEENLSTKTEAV
Sequence of UniProt Q9UHD2 (Q9UHD2 whole entry, looked up): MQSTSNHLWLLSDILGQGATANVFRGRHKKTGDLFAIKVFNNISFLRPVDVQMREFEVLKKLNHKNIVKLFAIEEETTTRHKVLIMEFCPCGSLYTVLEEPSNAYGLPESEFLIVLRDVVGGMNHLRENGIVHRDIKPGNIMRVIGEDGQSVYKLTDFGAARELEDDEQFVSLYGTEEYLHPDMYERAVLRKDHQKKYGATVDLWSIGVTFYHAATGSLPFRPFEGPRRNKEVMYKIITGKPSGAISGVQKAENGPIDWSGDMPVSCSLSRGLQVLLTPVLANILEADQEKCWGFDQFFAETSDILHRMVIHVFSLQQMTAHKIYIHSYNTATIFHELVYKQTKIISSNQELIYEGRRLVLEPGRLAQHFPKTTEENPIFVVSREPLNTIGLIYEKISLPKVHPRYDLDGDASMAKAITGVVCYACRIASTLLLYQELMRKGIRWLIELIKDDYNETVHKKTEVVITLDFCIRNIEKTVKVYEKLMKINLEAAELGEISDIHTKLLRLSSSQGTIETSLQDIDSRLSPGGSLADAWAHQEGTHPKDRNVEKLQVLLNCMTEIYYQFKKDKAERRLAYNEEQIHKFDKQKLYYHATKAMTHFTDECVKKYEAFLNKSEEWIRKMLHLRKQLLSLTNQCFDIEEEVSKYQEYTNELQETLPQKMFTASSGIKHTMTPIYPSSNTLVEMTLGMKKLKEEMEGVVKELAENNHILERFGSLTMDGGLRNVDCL
Sequence of UniProt P08579 (P08579 whole entry, looked up): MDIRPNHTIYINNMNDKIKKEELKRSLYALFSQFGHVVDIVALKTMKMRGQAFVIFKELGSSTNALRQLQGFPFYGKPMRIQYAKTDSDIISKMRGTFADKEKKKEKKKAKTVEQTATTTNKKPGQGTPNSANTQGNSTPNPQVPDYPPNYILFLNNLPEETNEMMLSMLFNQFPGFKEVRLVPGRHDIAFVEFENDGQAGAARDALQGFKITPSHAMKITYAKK
Sequence of UniProt O43615 (O43615 whole entry, looked up): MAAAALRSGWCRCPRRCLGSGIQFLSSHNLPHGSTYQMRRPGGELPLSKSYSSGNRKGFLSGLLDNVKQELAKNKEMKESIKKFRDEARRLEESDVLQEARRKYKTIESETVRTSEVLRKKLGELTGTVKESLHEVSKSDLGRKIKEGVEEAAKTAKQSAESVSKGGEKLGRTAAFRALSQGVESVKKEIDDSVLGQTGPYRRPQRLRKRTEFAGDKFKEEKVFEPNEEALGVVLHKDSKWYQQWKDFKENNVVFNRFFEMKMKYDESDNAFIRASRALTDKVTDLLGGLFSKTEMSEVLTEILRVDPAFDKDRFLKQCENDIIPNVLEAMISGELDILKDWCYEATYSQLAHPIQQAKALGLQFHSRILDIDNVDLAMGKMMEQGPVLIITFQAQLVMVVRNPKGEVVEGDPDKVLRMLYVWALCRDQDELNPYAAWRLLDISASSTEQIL

| Target | log2 fold change [1] | log2 fold change (filanesib) | log2 fold change (zotarolimus) | log2 fold change (idasanutlin) | log2 fold change (alisertib) | log2 fold change [2] | log2 fold change (gefitinib) | log2 fold change [3] | log2 fold change (lapatinib) | log2 fold change (pictilisib) | log2 fold change [4] | log2 fold change (crizotinib) | log2 fold change [5] | log2 fold change [6] | log2 fold change (duvelisib) | log2 fold change (gandotinib) | log2 fold change (tozasertib) | log2 fold change [7] | log2 fold change (doramapimod) | log2 fold change (ispinesib) |
| --- | --- | --- | --- | --- | --- | --- | --- | --- | --- | --- | --- | --- | --- | --- | --- | --- | --- | --- | --- | --- |
| TFR2 (UniProt Q9UP52) | -0.066 | 0.011 | -0.06 | 0.035 | -0.04 | 0.011 | -0.035 | 0.041 | -0.011 | 0.05 | 0.068 | -0.182 | -0.001 | -0.016 | 0.032 | 0.03 | -0.023 | -0.038 | -0.019 | -0.097 |
| SUPT16H (UniProt Q9Y5B9) | 0.106 | -0.026 | 0.104 | -0.057 | 0.12 | -0.036 | 0.062 | -0.023 | 0.035 | 0.011 | 0.138 | -0.062 | 0.251 | -0.093 | 0.084 | -0.024 | 0.234 | 0.248 | -0.047 | 0.028 |
| STXBP5 (UniProt Q5T5C0) | -0.012 | -0.039 | 0 | -0.022 | -0.084 | 0.015 | -0.006 | 0.003 | 0.023 | -0.038 | -0.021 | -0.024 | 0.006 | 0.047 | 0.066 | -0.029 | 0.017 | -0.002 | 0.026 | -0.058 |
| SLC6A6 (UniProt P31641) | -0.1 | -0.013 | -0.017 | -0.066 | -0.031 | -0.066 | -0.044 | 0.041 | -0.012 | 0.072 | 0.021 | 0.04 | -0.026 | -0.021 | 0.06 | -0.049 | -0.091 | -0.042 | -0.063 | -0.028 |
| SNX6 (UniProt Q9UNH7) | -0.036 | -0.187 | 0.02 | -0.01 | -0.035 | -0.109 | -0.123 | 0.004 | -0.055 | -0.252 | -0.169 | -0.323 | -0.014 | -0.033 | -0.277 | -0.5 (active) | -0.118 | 0.061 | -0.036 | -0.281 |
| SULT1A1 (UniProt P50225) | 0.161 | 0.034 | 0.042 | -0.02 | 0.056 | 0.046 | 0.062 | -0.03 | 0.026 | 0.138 | -0.019 | 0.065 | 0.065 | -0.073 | -0.101 | -0.029 | 0.006 | 0.035 | 0.016 | -0.018 |
| ST6GAL1 (UniProt P15907) | 0.013 | 0.224 (active) | 0.051 | 0.066 | -0.085 | 0.046 | 0.095 | -0.003 | 0.116 | 0.063 | -0.064 | -0.189 | -0.005 | 0.037 | 0.073 | 0.014 | 0.001 | 0.018 | 0.083 | 0.002 |
| SREK1 isoform 2 (UniProt Q8WXA9) | 0.26 | -0.1 | 0.053 | 0.086 | -0.096 | -0.072 | 0.066 | 0.06 | 0.108 | -0.001 | 0.317 | -0.05 | -0.005 | -0.345 | 0.026 | 0.014 | 0.003 | 0.105 | -0.027 | 0.059 |
| SPART (UniProt Q8N0X7) | -0.073 | 0.011 | 0.02 | 0.03 | -0.009 | 0.067 | 0.054 | -0.028 | -0.015 | 0.05 | 0.006 | -0.107 | 0.056 | 0.101 | 0.053 | -0.088 | 0.044 | 0.055 | 0.014 | -0.001 |
| TBK1 (UniProt Q9UHD2) | -0.06 | 0.05 | -0.037 | 0.046 | 0.064 | 0.087 | -0.098 | 0.08 | -0.018 | 0.009 | -0.027 | 0.489 (active) | -0.021 | 0.043 | 0.082 | 0.237 | 0.129 | 0.175 | 0.013 | -0.18 |
| STAT6 (UniProt P42226) | 0.019 | 0.091 | 0.055 | 0.102 | 0.094 | 0.002 | 0.014 | 0.155 | -0.016 | -0.13 | -0.083 | -0.037 | 0.028 | -0.011 | -0.132 | -0.269 | 0.171 | -0.123 | 0.043 | -0.033 |
| SNRPB2 (UniProt P08579) | -0.018 | 0.057 | -0.035 | 0.021 | -0.121 | 0.047 | -0.021 | -0.006 | -0.002 | 0.006 | -0.014 | 0.02 | -0.024 | 0.008 | -0.017 | 0.026 | -0.008 | -0.048 | -0.01 | 0.027 |
| SYF2 (UniProt O95926) | -0.236 | 0.069 | -0.174 | 0.058 | -0.07 | 0.191 | -0.109 | 0.02 | -0.025 | -0.092 | -0.147 | 0.206 | -0.031 | 0.157 | -0.039 | 0.11 | -0.113 | -0.078 | 0.022 | -0.079 |
| SNRPD3 (UniProt P62318) | -0.169 | 0.152 | -0.051 | 0.025 | -0.132 | 0.039 | -0.019 | 0.023 | 0.028 | 0.064 | -0.102 | 0.011 | 0.036 | 0.041 | 0.039 | 0.034 | -0.035 | -0.04 | 0.055 | 0.006 |
| TIMM44 (UniProt O43615) | 0 | -0.229 | 0.027 | -0.042 | -0.021 | -0.296 (active) | -0.135 | 0.017 | -0.073 | -0.041 | -0.028 | -0.207 | 0.056 | -0.015 | 0.085 | -0.258 | -0.038 | 0.091 | -0.035 | -0.128 |
| SMARCE1 (UniProt Q969G3) | 0.035 | 0.058 | 0.052 | 0.013 | -0.21 | -0.07 | 0.066 | 0.206 | 0.038 | -0.062 | -0.088 | 0.011 | 0.048 | 0.093 | 0.014 | -0.087 | 0.091 | 0.135 | 0.052 | 0.048 |
